The results in this text go back to PubChem BioAssay (NCI).

About 83,000 compounds went through this panel and 20% of them were active in at least one assay; those are over-represented in the sample as a whole.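 48-hour exposure, single concentration, 96-well plates; percent growth endpoint where 0 means no net growth. Active: below 10.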 Values without a mark were called inactive. Activity calls are given as the source filed them.

Holding throughout (assay): NCI-60 one-dose screen, 48 h (100 = growth as untreated, 0 = no growth, -100 = all killed)
The test system of experiment [1] is NCI-H522 lung. Particulars: 10 µM unless noted.
The subject of experiment [2] is COLO 205 colon. Particulars: 10 µM.
Experiment [3] deals with MALME-3M melanoma. Particulars: 10 µM unless noted.
Experiment [4] deals with HCT-15 colon. The conditions noted are these: 10 µM.
Experiment [5] relates to SNB-19 CNS. Particulars: 10 µM unless noted.
The subject of experiment [6] is LOX IMVI melanoma. The conditions noted are these: 10 µM unless noted.
The subject of experiment [7] is EKVX NSCLC. The conditions noted are these: 10 µM unless noted.
Experiment [8] has as its system SN12C renal. The conditions noted are these: 10 µM unless noted.
Experiment [9] deals with TK-10 renal. Particulars: 10 µM unless noted.
Experiment [10] relates to MOLT-4 leukemia. Particulars: 10 µM.
Experiment [11] deals with SR leukemia. Particulars: 10 µM.
For experiment [12], the system named is RPMI-8226 leukemia. The conditions noted are these: 10 µM unless noted.
Experiment [13] has as its system OVCAR-8 ovarian. Particulars: 10 µM unless noted.
In experiment [14] the test system is IGROV1 ovarian. Particulars: 10 µM.
Experiment [15] deals with MDA-MB-435 melanoma. The conditions noted are these: 10 µM unless noted.
The subject of experiment [16] is HCC-2998 colon. Particulars: 10 µM unless noted.
Experiment [17] has as its system SK-MEL-5 melanoma. Particulars: 10 µM unless noted.
Experiment [18] relates to CCRF-CEM leukemia. The conditions noted are these: 10 µM unless noted.

Take `S=P(NC1CCCCC1)(N1CC1)N1CC1`: the growth in [1] is 106%; in [2], 179%; in experiment [3], 106%; in experiment [4] it was 108%; in [5] it was 113%; in [6], 96.5%. For the same molecule, the growth in experiment [7] is 102%; in experiment [8], 98.1%; in experiment [9], 116%; in experiment [10], 99.1%; in [11] it was 104%; in experiment [12], 76.7%. Further, the growth in [13] is 104%; in [14], 97.3%; in [15], 110%; in experiment [16], 131%.

Consider `CC(/C=N/N=C(N)N)=N/N=C(N)N`, for which the growth is 117% in [1]; 81.7% in experiment [2]; 98% in experiment [4]; 87.3% in experiment [5]; 107% in experiment [17]; 88.9% in experiment [6]. For the same molecule, the growth in [7] was 92.9%; in experiment [8], 94.9%; in experiment [18], 90.1%; in experiment [11] it was 78.4%; in experiment [12] it was 95.7%; in experiment [13], 77.8%. Besides, the growth in [15] was 100%; in experiment [16], -14.8% (active).

Consider `COc1ccc(OC)c(/C=C(/C)[N+](=O)[O-])c1`, for which the growth was -78.1% (active) in experiment [1]; -38.9% (active) in experiment [2]; -33.1% (active) in [4]; 97.6% in experiment [5]; 83.9% in experiment [7]; -19.1% (active) in [9]. Further, the growth in experiment [11] was -7.63% (active); in experiment [12] it was -21.9% (active); in experiment [14], -24.8% (active); in [15] it was 23.1%.

In the case of `c1cnc2c(c1)ccc1ncccc12`, the growth in experiment [1] was 93.8%; in [2], 110%; in experiment [3] it was 118%; in experiment [5], 95.7%; in experiment [17], 104%; in experiment [6], 106%. Moreover, the growth was 94.2% in [7]; 95.3% in experiment [8]; 114% in experiment [9]; 95.6% in experiment [18]; 100% in experiment [10]; 110% in [11]. Also, the growth was 94.4% in experiment [13], 113% in experiment [15] and 119% in [16].

Consider `CC(C)(O)/C=C/C(=O)[C@](C)(O)[C@H]1[C@H](O)C[C@@]2(C)[C@@H]3CC=C4[C@@H](C=C(O)C(=O)C4(C)C)[C@]3(C)C(=O)C[C@]12C`, for which the growth in [1] was -74.7% (active); in experiment [2] it was -52.3% (active); in experiment [3], -66.5% (active); in experiment [4] it was -52% (active); in experiment [5], -53.1% (active); in [17] it was -78.4% (active). Also, the growth in experiment [6] is -59.6% (active); in [7], -10.9% (active); in experiment [8], 7% (active); in [9], -54.9% (active); in [18], -29.1% (active); in experiment [10], -15.1% (active). Further, the growth in experiment [11] was -7.28% (active); in [12], -53.8% (active); in experiment [15], -52.1% (active); in [16], -99% (active).

As for `CC[C@@H](C)/C=C(C)/C=C/C(=O)c1c(O)c(-c2ccc(O)cc2)cn(O)c1=O`, the growth is 21.9% in experiment [1]; 85.2% in experiment [2]; -7% (active) in [3]; 30.7% in experiment [4]; 13.6% in experiment [5]; 3.82% (active) in [6]. Moreover, the growth in [7] was -0.798% (active); in experiment [8], 13.6%; in [9], 11.6%; in experiment [18], 9.47% (active); in [12], 22.5%; in experiment [13], 4.95% (active). Also, in experiment [14], the growth is 5.54% (active).

For `C=C=[CH][Sn]([c]1ccccc1)([c]1ccccc1)[c]1ccccc1`, the growth in [1] is -69.4% (active); in [2] it was -84.2% (active); in [3] it was -36.6% (active); in [4], -48.6% (active); in experiment [5], -50% (active); in [17], -81.5% (active). The growth is -77.2% (active) in [6]; -32.7% (active) in experiment [7]; -73.5% (active) in experiment [8]; -74.7% (active) in [9]; -0.102% (active) in [18]; -17.5% (active) in experiment [12]. The growth was -30% (active) in experiment [13], -22.2% (active) in experiment [14], -59.5% (active) in experiment [15] and -67.2% (active) in experiment [16].

For `O=CN1N=C(c2ccccc2)CC1c1sc(N(CCCl)CCCl)nc1Cl` (centres undefined), the growth in [1] is 70.8%; in experiment [2], 95.5%; in [3], 111%; in experiment [4], 92.8%; in experiment [5], 90.9%; in experiment [17], 98.5%. The growth in experiment [7] is 89.5%; in experiment [9], 121%; in [18], 104%; in [10], 85.6%; in [13] it was 91%; in [14], 96%. In addition, in experiment [16], the growth is 103%.

Turning to `O=CC(Br)C(Br)c1ccccc1` (centres undefined), the growth in experiment [1] was 98%; in experiment [2] it was 123%; in experiment [3], 82.6%; in experiment [5], 96%; in experiment [17], 89.9%; in experiment [6] it was 56.2%. Besides, the growth in experiment [8] was 86.7%; in experiment [9], 106%; in [18], -1.8% (active); in experiment [10], 16.6%; in experiment [11], 16.1%; in experiment [12], 89%. Further, the growth was 74.8% in experiment [14], 99.3% in experiment [15] and 106% in experiment [16].

Consider `O=CN1N=C(c2ccc3c(c2)OCO3)CC1c1sc(N(CCCl)CCCl)nc1Cl` (centres undefined), for which the growth was 74.7% in experiment [1]; 104% in [2]; 106% in experiment [3]; 99.5% in [4]; 101% in experiment [17]; 100% in experiment [6]. Also, the growth in [7] is 97.9%; in experiment [8], 94.8%; in [9], 95.3%; in [18] it was 92.1%; in experiment [10], 79.3%; in experiment [11], 87.6%. Moreover, the growth in experiment [13] was 92.9%; in experiment [14], 93.2%; in experiment [16], 106%.

Take `CN1CCN(C(=O)COc2ccc(/C=C3\CC4C5CC=C6CC(Cl)CCC6(C)C5CCC4(C)C3=O)cc2)CC1` (centres undefined): the growth in [1] was 61.5%; in experiment [2] it was 60.5%; in [3], 73.8%; in experiment [4], 54.4%; in experiment [5], 98%; in [17], 80.4%. The growth was 68.2% in experiment [7]; 79.7% in experiment [8]; 88.2% in [9]; 59.3% in experiment [10]; 0.223% (active) in experiment [11]; 53.5% in experiment [12]. The growth in [13] is 78.9%; in experiment [14], 86.6%; in experiment [15] it was 56.6%; in [16], 90.6%.
